Results taken from the supplement of paper PMC10849652.
About 7,900 targets were measured; listed, in parts, are those with a hit and a random draw of the rest. About 0.6% of all pairs of compound and target were hits.

Compound: c1cn2cc(-c3ccc4cn[nH]c4c3)nc(Nc3ccc(N4CCOCC4)cc3)c2n1 [entospletinib]
Assay: log2 fold change, soluble protein after heating vs DMSO (PISA); higher = thermal stabilisation; K562 cells, 10 uM, 30 min; active = over 0.2 and 3.5 SD of the protein, either way, in both replicates (recomputed)
Method in brief: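 Values are thermal stability changes relative to control samples and are taken from duplicates. They are stated as log2 fold changes. Before quantification by TMTpro 16plex LC-MS/MS with equalised channel sums, K562 cells at 2×10^6 cells/mL were treated with 10 μM compound for 30 min, heated in aliquots for 3 min across 48°C-58°C, pooled, extracted in PBS with 0.5% NP-40 at 4°C, and centrifuged at 21,000xg for 90 min to give the soluble supernatant.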

UniProt Q9Y3C0, sequence (Q9Y3C0 whole entry, looked up): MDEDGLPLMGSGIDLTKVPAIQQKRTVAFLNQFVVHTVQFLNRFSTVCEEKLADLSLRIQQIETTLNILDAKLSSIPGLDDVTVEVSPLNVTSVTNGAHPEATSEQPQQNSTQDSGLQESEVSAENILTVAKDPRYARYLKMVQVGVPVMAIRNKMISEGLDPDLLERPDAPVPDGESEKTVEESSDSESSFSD
UniProt Q8IZ69, sequence (Q8IZ69 whole entry, looked up): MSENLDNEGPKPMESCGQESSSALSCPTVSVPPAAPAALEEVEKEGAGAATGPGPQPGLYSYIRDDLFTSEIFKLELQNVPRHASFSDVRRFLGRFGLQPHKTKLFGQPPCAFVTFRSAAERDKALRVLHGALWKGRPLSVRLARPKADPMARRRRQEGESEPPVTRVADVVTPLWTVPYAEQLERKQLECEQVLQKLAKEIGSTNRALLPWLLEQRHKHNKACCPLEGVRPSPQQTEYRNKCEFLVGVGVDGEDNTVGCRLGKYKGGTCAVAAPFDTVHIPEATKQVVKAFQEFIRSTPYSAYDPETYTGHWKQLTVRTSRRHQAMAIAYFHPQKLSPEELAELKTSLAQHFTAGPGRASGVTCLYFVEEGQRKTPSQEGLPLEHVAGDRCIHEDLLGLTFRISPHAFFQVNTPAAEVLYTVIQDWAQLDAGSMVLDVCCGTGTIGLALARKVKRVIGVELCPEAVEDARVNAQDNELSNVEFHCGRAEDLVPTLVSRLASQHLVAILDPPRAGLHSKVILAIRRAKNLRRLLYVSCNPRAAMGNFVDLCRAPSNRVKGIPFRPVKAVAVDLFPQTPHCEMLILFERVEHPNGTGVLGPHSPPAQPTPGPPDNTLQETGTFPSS
UniProt Q7Z392, sequence (Q7Z392 whole entry, looked up): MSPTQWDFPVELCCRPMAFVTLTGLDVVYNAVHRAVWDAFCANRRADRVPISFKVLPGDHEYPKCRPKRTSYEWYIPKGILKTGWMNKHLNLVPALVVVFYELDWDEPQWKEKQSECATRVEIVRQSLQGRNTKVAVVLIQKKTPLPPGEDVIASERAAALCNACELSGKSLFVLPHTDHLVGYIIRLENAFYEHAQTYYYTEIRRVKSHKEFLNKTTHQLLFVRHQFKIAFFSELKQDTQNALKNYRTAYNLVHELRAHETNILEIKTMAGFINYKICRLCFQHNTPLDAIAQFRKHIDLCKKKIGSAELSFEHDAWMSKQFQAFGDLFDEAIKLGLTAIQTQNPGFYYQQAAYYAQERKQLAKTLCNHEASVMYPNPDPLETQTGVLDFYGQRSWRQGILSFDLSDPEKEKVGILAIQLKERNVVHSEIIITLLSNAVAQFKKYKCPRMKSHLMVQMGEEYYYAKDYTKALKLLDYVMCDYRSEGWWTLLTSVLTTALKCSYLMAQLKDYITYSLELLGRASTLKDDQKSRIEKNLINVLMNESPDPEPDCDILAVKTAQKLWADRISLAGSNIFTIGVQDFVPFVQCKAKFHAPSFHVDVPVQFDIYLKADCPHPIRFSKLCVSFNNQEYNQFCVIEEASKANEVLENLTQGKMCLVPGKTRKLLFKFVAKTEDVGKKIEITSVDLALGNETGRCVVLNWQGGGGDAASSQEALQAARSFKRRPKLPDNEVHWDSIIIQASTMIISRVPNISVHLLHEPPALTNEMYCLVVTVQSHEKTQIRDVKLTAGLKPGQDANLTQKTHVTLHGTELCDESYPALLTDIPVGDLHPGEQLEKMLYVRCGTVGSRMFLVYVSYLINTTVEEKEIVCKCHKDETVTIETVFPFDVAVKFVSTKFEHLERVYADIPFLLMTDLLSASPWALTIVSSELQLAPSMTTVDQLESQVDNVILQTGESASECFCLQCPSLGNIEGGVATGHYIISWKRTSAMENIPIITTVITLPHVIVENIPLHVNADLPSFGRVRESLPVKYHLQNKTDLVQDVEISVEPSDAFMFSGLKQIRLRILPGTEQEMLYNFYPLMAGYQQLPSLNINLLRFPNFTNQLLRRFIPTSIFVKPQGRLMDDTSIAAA
UniProt A5PLN9, sequence (A5PLN9 whole entry, looked up): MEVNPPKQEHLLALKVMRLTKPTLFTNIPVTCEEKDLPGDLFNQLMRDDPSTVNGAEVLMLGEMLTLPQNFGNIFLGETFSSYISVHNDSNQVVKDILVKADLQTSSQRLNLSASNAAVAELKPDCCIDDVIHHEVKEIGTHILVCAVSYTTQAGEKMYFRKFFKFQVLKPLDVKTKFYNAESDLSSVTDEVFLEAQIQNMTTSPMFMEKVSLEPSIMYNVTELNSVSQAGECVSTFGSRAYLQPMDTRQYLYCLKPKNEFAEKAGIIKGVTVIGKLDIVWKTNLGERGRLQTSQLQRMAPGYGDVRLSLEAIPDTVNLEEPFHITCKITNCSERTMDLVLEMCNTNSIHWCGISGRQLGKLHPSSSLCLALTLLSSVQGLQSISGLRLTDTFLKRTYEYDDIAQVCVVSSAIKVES
UniProt Q5TAX3, sequence (Q5TAX3 whole entry, looked up): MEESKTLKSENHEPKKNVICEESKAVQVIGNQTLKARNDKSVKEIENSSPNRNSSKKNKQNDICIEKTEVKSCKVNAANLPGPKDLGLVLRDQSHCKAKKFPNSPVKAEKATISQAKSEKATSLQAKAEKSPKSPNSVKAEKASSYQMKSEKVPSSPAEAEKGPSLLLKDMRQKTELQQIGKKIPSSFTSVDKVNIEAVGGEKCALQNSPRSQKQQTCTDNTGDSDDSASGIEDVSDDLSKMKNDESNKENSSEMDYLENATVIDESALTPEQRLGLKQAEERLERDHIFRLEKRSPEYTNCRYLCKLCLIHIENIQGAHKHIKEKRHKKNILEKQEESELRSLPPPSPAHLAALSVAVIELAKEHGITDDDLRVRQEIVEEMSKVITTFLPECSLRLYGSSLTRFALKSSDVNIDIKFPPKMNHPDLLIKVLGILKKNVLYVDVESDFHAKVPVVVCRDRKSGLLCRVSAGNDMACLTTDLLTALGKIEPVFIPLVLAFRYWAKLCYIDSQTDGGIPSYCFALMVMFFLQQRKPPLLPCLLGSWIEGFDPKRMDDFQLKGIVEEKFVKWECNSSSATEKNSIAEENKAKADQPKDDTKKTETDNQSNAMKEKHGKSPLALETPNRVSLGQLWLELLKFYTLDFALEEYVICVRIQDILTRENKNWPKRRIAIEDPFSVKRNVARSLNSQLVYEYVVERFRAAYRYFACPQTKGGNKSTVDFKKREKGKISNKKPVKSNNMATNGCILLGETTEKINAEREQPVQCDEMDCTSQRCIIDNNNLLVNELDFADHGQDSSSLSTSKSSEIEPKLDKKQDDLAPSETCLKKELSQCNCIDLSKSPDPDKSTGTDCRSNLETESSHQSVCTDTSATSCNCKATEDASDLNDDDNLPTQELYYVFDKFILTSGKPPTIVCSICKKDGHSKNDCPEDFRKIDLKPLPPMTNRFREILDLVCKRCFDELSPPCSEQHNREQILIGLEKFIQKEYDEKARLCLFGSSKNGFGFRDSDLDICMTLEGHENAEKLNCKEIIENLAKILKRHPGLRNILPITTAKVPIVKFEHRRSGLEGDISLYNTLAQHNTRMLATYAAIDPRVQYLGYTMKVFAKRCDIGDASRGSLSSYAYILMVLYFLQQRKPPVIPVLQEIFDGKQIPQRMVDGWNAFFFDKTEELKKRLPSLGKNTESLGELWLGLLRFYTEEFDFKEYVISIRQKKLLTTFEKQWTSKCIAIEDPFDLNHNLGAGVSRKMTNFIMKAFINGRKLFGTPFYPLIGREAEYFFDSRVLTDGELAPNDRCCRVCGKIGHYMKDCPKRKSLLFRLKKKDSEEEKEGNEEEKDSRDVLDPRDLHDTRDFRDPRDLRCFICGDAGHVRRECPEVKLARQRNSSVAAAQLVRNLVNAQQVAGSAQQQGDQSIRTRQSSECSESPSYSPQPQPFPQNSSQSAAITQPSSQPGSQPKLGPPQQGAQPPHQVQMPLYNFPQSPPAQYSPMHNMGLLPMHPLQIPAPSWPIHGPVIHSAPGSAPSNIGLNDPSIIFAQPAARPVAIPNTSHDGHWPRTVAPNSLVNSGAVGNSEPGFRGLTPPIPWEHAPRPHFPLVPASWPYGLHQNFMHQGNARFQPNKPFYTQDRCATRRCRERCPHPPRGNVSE
UniProt P26368, sequence (P26368 whole entry, looked up): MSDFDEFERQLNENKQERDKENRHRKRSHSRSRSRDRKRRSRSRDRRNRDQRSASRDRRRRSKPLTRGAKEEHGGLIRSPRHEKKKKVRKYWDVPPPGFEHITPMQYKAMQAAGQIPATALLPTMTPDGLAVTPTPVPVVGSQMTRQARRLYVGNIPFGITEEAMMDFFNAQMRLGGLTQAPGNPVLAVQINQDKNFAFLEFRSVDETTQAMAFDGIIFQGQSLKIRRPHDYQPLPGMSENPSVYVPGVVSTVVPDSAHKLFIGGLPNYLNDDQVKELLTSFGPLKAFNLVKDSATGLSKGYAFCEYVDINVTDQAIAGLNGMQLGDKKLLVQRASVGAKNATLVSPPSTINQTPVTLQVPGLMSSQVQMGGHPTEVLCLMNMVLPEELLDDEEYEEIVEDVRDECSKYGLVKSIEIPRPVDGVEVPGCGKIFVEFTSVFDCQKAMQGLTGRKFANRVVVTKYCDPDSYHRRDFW
UniProt Q9NUM4, sequence (Q9NUM4 whole entry, looked up): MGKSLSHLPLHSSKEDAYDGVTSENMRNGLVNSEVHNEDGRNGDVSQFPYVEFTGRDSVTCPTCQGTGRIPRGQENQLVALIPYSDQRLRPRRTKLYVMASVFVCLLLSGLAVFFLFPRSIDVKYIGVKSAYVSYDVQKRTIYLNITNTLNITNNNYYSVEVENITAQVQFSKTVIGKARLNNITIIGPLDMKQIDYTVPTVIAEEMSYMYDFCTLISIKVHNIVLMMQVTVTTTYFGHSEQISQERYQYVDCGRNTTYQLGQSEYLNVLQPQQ
UniProt P02585, sequence (P02585 whole entry, looked up): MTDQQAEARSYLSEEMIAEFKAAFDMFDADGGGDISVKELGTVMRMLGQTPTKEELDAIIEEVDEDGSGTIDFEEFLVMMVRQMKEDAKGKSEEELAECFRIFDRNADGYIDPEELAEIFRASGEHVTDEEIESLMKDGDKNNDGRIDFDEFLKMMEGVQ

log2 fold change, inactive:
WASHC2C, A0A096LPC5 0.085
VPS50 (UniProt Q96JG6) -0.045
TMTC3 (UniProt Q6ZXV5) 0.007
UBA6 0.014
UBXN10 (UniProt Q96LJ8) 0.013
TRMT2A (UniProt Q8IZ69) 0.1
VPS53 isoform 4 (UniProt Q5VIR6) 0.003
TSC2 (UniProt P49815) -0.17
WASHC3 (UniProt Q9Y3C0) 0.007
VPS28 (UniProt Q9UK41) -0.039
XPNPEP3 (UniProt Q9NQH7) -0.025
VRK2 (UniProt Q86Y07) -0.078
TMEM214 (UniProt Q6NUQ4) -0.015
TRABD (UniProt Q9H4I3) 0.047
USP24 (UniProt Q9UPU5) 0.016
U2AF2 (UniProt P26368) 0.107
TMEM106B (UniProt Q9NUM4) -0.049
TUT4 (UniProt Q5TAX3) 0.066
USP48 isoform 8 (UniProt Q86UV5) 0.067
UBLCP1 (UniProt Q8WVY7) -0.013
UFL1 (UniProt O94874) -0.025
TRAPPC11 (UniProt Q7Z392) 0.012
VPS51 (UniProt Q9UID3) 0.007
TMEM9B (UniProt Q9NQ34) -0.049
WDR61 (UniProt Q9GZS3) 0.009
TRIM23 (UniProt P36406) -0.041
TPR (UniProt P12270) 0.067
TNNC2 (UniProt P02585) -0.038
XPO6 (UniProt Q96QU8) -0.027
TMEM268 isoform 3 (UniProt Q5VZI3) -0.054
TMEM173 (UniProt Q86WV6) -0.022
TMEM161A (UniProt Q9NX61) -0.026
TSG101 (UniProt Q99816) -0.014
TNFRSF10A (UniProt O00220) 0.011
TRAPPC13 isoform 5 (UniProt A5PLN9) -0.022
WDR7 (UniProt Q9Y4E6) 0.126
TMEM41A (UniProt Q96HV5) 0.042
XPOT (UniProt O43592) 0.032
UBE4A isoform 2 (UniProt Q14139) -0.043
